Experimental data taken from PubChem BioAssay.
The source made the active and inactive calls.

Experiments:
[1] = target: Albumin (Bos taurus) (UniProt P02769); test: compounds binding labelled BSA control protein – biochemical, small-molecule microarray, Alexa647 label, 635/667 nm fluorescence, artefact control for SMM control protein annotation, profiling panel (AID 1118); details: BSA-A647 binding, fluorescence 635 nm, higher = more signal;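 note: score merges 667 nm emission intensity and signal-to-noise per printed compound spot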
Chain of Albumin (Bos taurus) (P02769 whole entry, looked up): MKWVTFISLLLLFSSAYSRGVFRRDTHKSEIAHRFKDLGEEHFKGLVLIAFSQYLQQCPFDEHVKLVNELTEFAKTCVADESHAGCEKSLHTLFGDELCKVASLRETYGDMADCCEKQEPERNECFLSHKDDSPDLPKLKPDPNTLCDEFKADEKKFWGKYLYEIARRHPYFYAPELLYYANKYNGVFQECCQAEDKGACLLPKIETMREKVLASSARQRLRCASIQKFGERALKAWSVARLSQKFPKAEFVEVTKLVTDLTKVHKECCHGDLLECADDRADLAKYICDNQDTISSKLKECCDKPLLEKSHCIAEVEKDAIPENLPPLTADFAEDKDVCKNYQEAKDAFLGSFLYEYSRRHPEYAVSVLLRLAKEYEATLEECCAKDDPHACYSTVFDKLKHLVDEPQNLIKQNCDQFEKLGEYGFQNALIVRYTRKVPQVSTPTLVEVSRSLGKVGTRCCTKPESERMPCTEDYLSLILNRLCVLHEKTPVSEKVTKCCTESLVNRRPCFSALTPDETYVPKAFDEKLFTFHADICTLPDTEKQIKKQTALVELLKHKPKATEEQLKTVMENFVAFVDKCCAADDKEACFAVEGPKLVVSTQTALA

[2] = probe aXIP binding to arrayed compounds – biochemical, NeuroSMM set, 635/667 nm fluorescence, primary screen (AID 1119); details: small-molecule microarray, higher = more signal, called active from +8 up or from −8 down;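 note: probe is the protein aXip251-270 applied at 1 µg/mL to compound-printed slides; binding of probe to printed compounds measured as 667 nm fluorescence plus signal to noise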
[3] = probe aNOTCH3 binding on compound microarray – biochemical, small-molecule microarray, 635/667 nm fluorescence, primary screen (AID 1120); details: higher = more signal;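 note: probe is a biotin-tagged antibody raised against NOTCH3 rather than NOTCH3 protein; score merges spot fluorescence near 667 nm with spot signal to noise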
[4] = probe aNOTCH2 binding on compound microarray – biochemical, small-molecule microarray, 635/667 nm fluorescence, primary screen (AID 1121); details: higher = more signal;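 note: score merges feature fluorescence read at 667 nm with its signal to noise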
[5] = target: Carbonic anhydrase 2 (Homo sapiens) (UniProt P00918); test: compounds binding carbonic anhydrase 2 – biochemical, small-molecule microarray, Alexa647-labelled CAII, profiling panel (AID 1122); details: CAII-A647 binding fluorescence, higher = more signal
[6] = COS7 lysate on small-molecule microarray, probe aHis, 635 nm (AID 1123); details: COS7 cell lysate, fluorescence, higher = more signal;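 note: z-score combines 667nm fluorescence intensity with signal-to-noise per printed compound spot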
[7] = probe aLAP1 signal on lysate-treated microarray – cell lysate, small-molecule microarray, COS7 lysate, primary screen (AID 1124); details: probe aLAP1, fluorescence, higher = more signal;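 note: lysate comes from COS7 cells expressing LAP1 and is applied at 0.3 µg/mL; score merges spot fluorescence near 667 nm with signal-to-noise over triplicate slides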
[8] = test system: Sam68 (KHDRBS1); test: compounds binding KHDRBS1 protein – biochemical, small-molecule microarray, 635 nm fluorescence, primary screen (AID 1125); details: higher = more signal;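 note: score merges 667 nm channel intensity with signal to noise over triplicate slides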
[9] = test system: Chordin-like protein 2 (CHRDL2); test: compounds binding chordin-like 2 – biochemical, small-molecule microarray, 635 nm fluorescence, primary screen (AID 1126); details: fluorescence 635 nm, higher = more signal;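 note: printed compound slides probed with Chrdl2 protein at 4 µg/mL for 1 h at 4 C; score merges 667 nm emission intensity with signal to noise over three replicate slides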
[10] = target: Concanavalin-A (Canavalia ensiformis) (UniProt P02866); test: compounds binding concanavalin A lectin – biochemical, small-molecule microarray, Alexa647 label, 635 nm, artefact control for SMM control protein annotation, primary screen (AID 1127); details: ConA-A647 binding fluorescence, higher = more signal;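 note: z combines 667 nm emission intensity with signal-to-noise across three replicate slides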
Chain of Concanavalin-A (Canavalia ensiformis) (P02866 whole entry, looked up): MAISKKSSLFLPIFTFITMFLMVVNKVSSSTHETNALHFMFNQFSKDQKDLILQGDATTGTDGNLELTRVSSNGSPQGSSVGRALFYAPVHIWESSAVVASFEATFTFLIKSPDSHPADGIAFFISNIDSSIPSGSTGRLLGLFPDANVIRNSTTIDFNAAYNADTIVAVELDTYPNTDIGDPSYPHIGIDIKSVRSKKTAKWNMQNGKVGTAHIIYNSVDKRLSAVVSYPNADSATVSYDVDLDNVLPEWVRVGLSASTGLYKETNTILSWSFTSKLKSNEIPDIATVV

SMILES | composite z-score [1] | composite Z-score [2] | composite z-score [3] | composite z-score [4] | composite z-score [5] | composite z-score [6] | composite z-score [7] | composite z-score [8] | composite z-score [9] | composite z-score [10]
O=C1O[C@H](c2ccccc2)[C@H](c2ccccc2)N2[C@H]1[C@@H](C(=O)O)[C@]1(C(=O)Nc3ccc(C#CCCO)cc31)[C@H]2c1ccccc1OCCO | 0.713 | -0.308 (inactive) | -0.19 | -0.124 | 0.729 | 0.676 | 0.681 | 0.794 | -0.579 | 0.991
COC(=O)[C@@]1(Cc2ccc(OC)cc2)[C@H]2c3cc(C(=O)N4CCCC4)n(CCc4c[nH]c5ccc(OC)cc45)c3C[C@H]2CN1C(=O)c1ccccc1 | 0.93 | -0.453 (inactive) | 0.319 | 0.387 | 0.711 | 2.81 | 0.8 | 1.11 | -1.04 | 0.852
COC(=O)[C@]1(CCS(=O)(=O)c2ccccc2)N=C(c2ccc(OCCCO)cc2)O[C@@H]1c1ccccc1N=[N+]=[N-] | -0.325 | 0.0652 (inactive) | 0.359 | 0.142 | 0.78 | 2.93 | 0.612 | 1.29 | 0.412 | 1.19
C#CCN([C@@H](Cc1ccccc1)C(=O)OC)[C@@H](/C=C/C1CC1)[C@H](O)Cc1ccccc1 | 0.801 | -0.275 (inactive) | -0.0984 | -0.208 | -0.321 | -0.0769 | 0.868 | -0.326 | 1.16 | -1.5
CCOC(=O)C=Cc1cccc(C)c1O | -0.268 | -0.352 (inactive) | -0.0881 | -0.114 | 0.422 | -0.15 | 0.514 | -0.0261 | -0.0961 | 0.0646
CC(C)[Si]1(C(C)C)OCc2cc(C3CC3)nc(-c3ccc(Oc4ccccc4)cc3)c21 | -0.808 | -0.26 (inactive) | -0.177 | -0.108 | -0.204 | 0.0215 | -0.238 | -0.459 | -0.368 | -0.725
CC(C)=C1C(=O)C(c2ccccc2)=C2CN3C(=O)N(CCc4ccccc4)C(=O)[C@]3(Cc3ccc(C(F)(F)F)cc3)[C@H]21 | 0.682 | -0.355 (inactive) | 0.34 | 0.134 | 0.368 | 1.95 | 0.224 | -0.439 | -2.09 | -0.47
CCOC(=O)C[C@H]1[C@H](OC(=O)c2cc3ccccc3oc2=O)[C@@H](NC(=O)c2ccc3ccccc3n2)c2cc(OCCCO)ccc2N1C(=O)Cc1ccc(OC)cc1 | 0.463 | 0.35 (inactive) | 0.127 | -0.0878 | 0.356 | 0.219 | -0.0863 | 1.22 | 0.368 | 1.05
[N-]=[N+]=Nc1ccccc1C[C@]1(C(=O)NCC(O)CO)COC(c2ccc(OCCCO)cc2)=N1 (stereo not given in full) | 0.407 | 0.371 (inactive) | 0.0339 | -0.0482 | 0.753 | 2.09 | 0.282 | -0.206 | -1.21 | 0.832
CCOC(=O)C1=C[C@@H](c2ccccc2)N(S(=O)(=O)c2ccc(C)cc2)[C@H]1c1ccc(OC)cc1 | 0.72 | -0.0164 (inactive) | 0.815 | 0.493 | 0.614 | 1.71 | 0.755 | 1.32 | -0.224 | 1.1
C=C(/C(=C/C[C@H](OC(C)=O)c1ccc(CO)o1)c1cnc2ccccc2c1)C(C)C | 0.899 | 0.456 (inactive) | 0.245 | -0.148 | 0.945 | 0.948 | 0.269 | 1.29 | 1.06 | 1.14
